# APOBEC3A inh – human APOBEC3A DNA deaminase inhibition. P31941. recombinant A3A, FAM/TAMRA ssDNA deamination fluorescence. inhibition, % at 20 µM. 330,000 compounds, 0.41% hits;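 active = at least 40% inhibition at 20 µM here, with at most 30% in a related deaminase screen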;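 also: plate controls were A3A with DMSO for no effect and wells lacking A3A enzyme for full effect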
# Target sequence (P31941 whole entry, looked up): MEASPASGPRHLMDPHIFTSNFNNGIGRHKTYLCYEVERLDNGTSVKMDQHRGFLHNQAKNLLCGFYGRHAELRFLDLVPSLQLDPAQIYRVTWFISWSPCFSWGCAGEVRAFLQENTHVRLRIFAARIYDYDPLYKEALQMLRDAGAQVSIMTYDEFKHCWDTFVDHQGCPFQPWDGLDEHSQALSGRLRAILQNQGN
# LANA-H2A inh – blocks KSHV LANA binding to histone H2A/H2B | 320,000 compounds, 0.6% hits | inhibition, % (concentration not given with the values) | cell-free LANA-H2A/H2B peptide, fluorescence polarization | AID 2629 | Q9QR71; in the data active = inhibition mostly above about 10%, no sharp cut-off; inactive = mostly below about 6.7%
# APOBEC3G inh – APOBEC3G (human) deaminase inhibition | inhibition, % at 20 µM | 330,000 compounds, 0.28% hits | recombinant A3G, ssDNA deamination FAM/TAMRA fluorescence | Q9HC16;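 active = inhibition of at least 40% at 20 µM, with no more than 30% in the related APOBEC3A deaminase screen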;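 also: plate controls were DMSO wells with A3G for no effect and wells lacking A3G enzyme for full effect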
# HDAC3 inhib – human HDAC3 inhibition. 320,000 compounds, 0.15% hits. recombinant HDAC3, fluorogenic peptide/trypsin coupled, fluorescence. inhibition, % at 8.3 µM. AID 2718. O15379; in the data active = inhibition above about 26%, passing the limit was not always enough
# A3A conf – APOBEC3A (human) deaminase inhibition, confirmed | shares compounds with APOBEC3A inh | inhibition, % at 20 µM | recombinant A3A, ssDNA deaminase UDG fluorescence assay | AID 493151 | 1,400 compounds, 63% hits;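 active = inhibition reaching a set limit, 80% of the first screen's cutoff, at 20 µM in any replicate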;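 also: plate controls were DMSO wells with A3A for no effect and wells lacking A3A enzyme for full effect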
# UDG ctr A3A – UDG inhibition in APOBEC3A counter-screen. shares compounds with APOBEC3A inh. UDG counterscreen, FAM/TAMRA uracil oligo fluorescence. inhibition, % at 20 µM. 1,000 tested, under 10 active. AID 504714; call rule not given here
# Active calls of the source: *; x = not tested or not shown. Rows were chosen to be rich in hits. Some 1.4% of all compounds tested hit in one or more screens of this group.
SMILES,APOBEC3A inh,LANA-H2A inh,APOBEC3G inh,HDAC3 inhib,A3A conf,UDG ctr A3A
S=c1[nH]nc(-c2cc(-c3ccccc3)n[nH]2)n1/N=C/c1ccc(Cl)cc1,-2,4,8,3,x,x
CN(C)c1cccc(C(=O)OCc2cc(=O)oc3cc(O)ccc23)c1,74*,1,19,-28,75*,-2
S=c1[nH]ncn1/N=C/c1ccccc1,-4,2,23,10,x,x
Cc1ccc(NC(=O)CN2C(=O)C3CCCCN3C(=O)c3ccccc32)cc1 (stereo not given),0,-6,-5,0,x,x
Cc1ccc(C(C(=O)NC2CCCCC2)N(C(=O)Cc2c[nH]c3ccccc23)c2ccccc2C)o1 (stereo not given),45*,3,-8,-3,7,-3
O=C1NC(=S)N(C(=O)c2ccc(F)cc2)/C1=C/c1ccccc1,2,-1,-8,5,x,x
O=C(C#Cc1ccccc1)c1ccco1,-2,-7,-5,3,x,x
CCc1cccc(NC(=O)Cn2c3[n+](c4ccc(C(F)(F)F)cc42)CCCCC3)c1,62*,4,17,10,78*,-4
CCOc1ccccc1OCCC(=O)OCC(=O)Nc1c(C)cc(C)cc1C,62*,-22,10,4,23,x
CCOC(=O)c1[nH]c(C)c(C(=O)OCC(=O)NC(C)c2ccc(F)cc2)c1C (stereo not given),-1,-1,-8,-1,x,x
Cc1ccccc1NC(=O)C1c2cccc[n+]2CC(=O)N1c1c(C)cccc1C (stereo not given),40*,-3,17,19,18,x
C[C@]12c3[nH]c4ccc(Cl)cc4c3CCN1C(=O)[C@@H](CC(=O)NCCN1CCOCC1)C[C@@H]2C(=O)N1CCCCC1,-1,x,1,x,x,x
CC1Cc2ccccc2N1C(=O)COC(=O)c1ccc([N+](=O)[O-])o1 (stereo not given),1,0,-3,1,x,x
COCCS(=O)(=O)N(Cc1ccccc1)[C@H](C(=O)OC)C(C)C,5,x,5,x,x,x
CCOC(=O)C1CCN(C(=O)Cc2cccc3ccccc23)CC1,40*,0,6,-8,58*,1
COc1ccc(OC)c(-c2nnc(NC(=O)C(C)Sc3nncn3C)s2)c1 (stereo not given),-3,2,-2,-1,x,x
CN(C(=O)COC(=O)C1COc2ccccc2O1)C1(C#N)CCCCC1 (stereo not given),2,8,-5,-1,x,x
C[C@H](CO)N1C[C@H](C)[C@@H](CN(C)Cc2ccc(C(=O)O)cc2)Oc2c(NS(=O)(=O)c3ccc(F)cc3)cccc2C1=O,-2,3,-3,-1,x,x
C[N+]1(CN2C(=O)C3C4C=CC(C4)C3C2=O)CCCCC1 (stereo not given),68*,1,25,1,68*,-2
CCOc1ccc(/C=N/OCC(=O)Nc2ccc3c(c2)OCO3)cc1,3,-2,-1,4,x,x
O=C(/C=C/CCc1ccc2c(c1)OCO2)N1CCCCC1,3,x,1,x,x,x
CCN1CCN(c2ccc(NC(=O)c3ccc4c(c3)OCCO4)cc2C)CC1,74*,x,19,x,73*,-1
CCOCCCNC(=O)CN1CCN(Cc2ccc(Cl)cc2)C1=O,-6,4,-8,-2,x,x
C[n+]1cccc(C(=O)NCC2CCCO2)c1 (stereo not given),79*,-3,24,6,75*,1
O=C(Cn1c2[n+](c3ccc(C(F)(F)F)cc31)CCCCC2)Nc1ccccc1,60*,-4,23,0,62*,-2
SMILES,APOBEC3A inh,LANA-H2A inh,APOBEC3G inh,HDAC3 inhib,A3A conf,UDG ctr A3A
COc1ccc(OCCN(C)C(=O)c2cccc(S(=O)(=O)N(C)c3ccccc3)c2)cc1,-5,-3,-1,-2,x,x
COc1ccc(C(=O)Nc2ccc3c(c2)C(=O)c2ccccc2C3=O)cc1OC,66*,-1,7,0,12,x
Nc1ccc2nc(SCC(=O)Nc3ccc(N4CCOCC4)c(Cl)c3)sc2c1,41*,-3,13,2,55*,-2
CC(NS(=O)(=O)c1cccc(S(=O)(=O)c2ccccc2)c1)C(=O)O (stereo not given),-2,-5,-6,-6,x,x
Cc1cc(C)cc(N(C(=O)c2csnn2)C(C(=O)NC(C)(C)C)c2cccs2)c1 (stereo not given),68*,-3,-4,-2,-4,1
CCC(C)(C)NC(=O)C(c1ccc(C)cc1)N(CC1CCCO1)C(=O)CCC(=O)Nc1ccccn1 (stereo not given),-1,10,-4,4,x,x

# Source: PubChem (several laboratories)
